From PubChem BioAssay (NCI)
This is part of a sample that, as a whole, favours compounds with a hit. Of some 83,000 tested, about 20% had one in any assay.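 Single-dose data. Exposure time 48 hours. Values below 10 considered active.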 A number with no mark means an inactive call. Calls of active or inactive are those of the source.

What follows are compounds tested on EKVX NSCLC (assay: NCI-60 one-dose screen, 48 h (100 = growth as untreated, 0 = no growth, -100 = all killed)). Conditions: 10 µM unless noted.

**Q.** Nc1nc(Nc2ccccc2)c2ncn(Cc3ccc4c(c3)OCO4)c2n1 was tested. Which growth did it give?
**A.** 48.7%

**Q.** CC(=O)OC[C@]12CC[C@@H](C(=O)CBr)[C@@H]1[C@H]1CC[C@@H]3[C@@]4(C)CCCNC(C)(C)[C@@H]4CC[C@@]3(C)[C@]1(C)CC2 was tested. Which growth did it give?
**A.** -81% [100 µM] (active)

**Q.** With C[C@@H]1C[C@H]2C(=O)O[C@@H](C)[C@H](NC(=O)[C@H](Cc3cc(F)cc(F)c3)NC(=O)Nc3ccc(Cl)cc3F)C(=O)N3C[C@H](O)C[C@H]3C(=O)N3CCN(C)C[C@H]3C(=O)N[C@@H](C)C(=O)N2C1 as the compound, how does the growth read?
**A.** 69.8%

**Q.** With COC(=O)C(=Cc1ccccc1[N+](=O)[O-])C(=O)OC as the compound, how does the growth read?
**A.** 51.4%

**Q.** With CC1Cc2c(Cl)ncnc2N(C)c2ccc(Cl)cc21 (stereo not given) as the compound, how does the growth read?
**A.** 14.2%

**Q.** Which growth does the source give for CC1(C(=O)O)CCC(N)(C(=O)O)C1(C)C (stereo not given) here?
**A.** 112%

These compounds were tested on SN12C renal in the same assay as above. Conditions: 10 µM unless noted.

**Q.** Which growth does the source give for O=C(Nc1ccc(CN2CCOCC2)c(C(F)(F)F)c1)c1nc2ccc3[nH]ncc3c2c2c1CCCC2 here?
**A.** 94.4%

**Q.** For CC(C)[C@H]1CCC2=C3CC[C@]45OC(=O)[C@@]6(CCC(C)(C)C[C@H]64)CC[C@@]5(C)[C@]3(C)CC[C@@]21C, which growth is on record?
**A.** 70.6% [100 µM]

**Q.** With Cc1ccc2c(c1)/C(=N\N=C/c1cn(C(C)C)c3ccccc13)C(=O)N2 as the compound, how does the growth read?
**A.** 56.4%

**Q.** COc1ccc(C(=O)c2nccc3cc(OC)c(OC)cc23)cc1OC was tested. Which growth did it give?
**A.** 72.1%

**Q.** Nc1cc(C(=O)O)[nH]c(=S)n1 was tested. Which growth did it give?
**A.** 99.7%

**Q.** How did the growth turn out when CC1(C)CC[C@]2(C(=O)O)CC[C@]3(C)C(=CC[C@@H]4[C@@]5(C)C/C(=C/c6cccnc6)[C@H](O)C(C)(C)[C@@H]5CC[C@]43C)[C@@H]2C1 was run?
**A.** 6.59% [100 µM] (active)

**Q.** How did the growth turn out when ClC1=C(Cl)C(Cl)=C(Cl)C1=Cc1ccccc1 was run?
**A.** -57% (active)

**Q.** With CCCCC(CCCCCC(CCCC)C1NC(C)Cc2cc(OC)c(OC)cc21)C1NC(C)Cc2cc(OC)c(OC)cc21 (stereo not given) as the compound, how does the growth read?
**A.** -21.3% (active)

**Q.** For COc1ccccc1S(=O)Nc1ccccc1 (stereo not given), which growth is on record?
**A.** 94.4%

**Q.** How did the growth turn out when Cc1cnc(N)nc1OCC(C)(C)CNC(=O)c1cccc(-c2ccc(S(=O)(=O)Nc3ccc4c(c3)N(C(=O)C3CC3)CCC4)cc2)c1 was run?
**A.** 68.5%

**Q.** For C=C(C)[C@@H]1CC[C@]2(COC(=O)c3ccccc3C(=O)O)CC[C@]3(C)[C@H](CC[C@@H]4[C@@]5(C)CC[C@H](OC(=O)c6ccccc6C(=O)O)C(C)(C)[C@@H]5CC[C@]43C)[C@@H]12, which growth is on record?
**A.** 27.8% [100 µM]

**Q.** Cc1cc(N2CCCCCC2)nc(N2CCN(CC(=O)Nc3ccc4c(ccn4Cc4ccccc4)c3)CC2)n1 was tested. Which growth did it give?
**A.** 57.1%

**Q.** Which growth does the source give for CC1(C)C(=O)/C(=C\c2cccnc2)C[C@]2(C)[C@H]3CC[C@@H]4[C@H]5[C@H](C(=O)/C=C/c6cccnc6)CC[C@]5(C(=O)O)CC[C@@]4(C)[C@]3(C)CC[C@@H]12 here?
**A.** -29.4% [100 µM] (active)

**Q.** With CCN(CC)CCSC(=O)C(O)(c1ccccc1)C1CCCC1 (stereo not given) as the compound, how does the growth read?
**A.** 99.8%

**Q.** With O=C(NNc1ccc(-c2ccccc2)nn1)c1ccccc1 as the compound, how does the growth read?
**A.** 97.2%

**Q.** Which growth does the source give for Cc1cc2c(C(C)C)c(O)c(O)c(C=NCc3ccoc3)c2c(O)c1-c1c(C)cc2c(C(C)C)c(O)c(O)c(C=NCc3ccco3)c2c1O here?
**A.** 40.5%

**Q.** Which growth does the source give for c1ccc(-c2nnc(-c3c[nH]c4ncccc34)s2)cc1 here?
**A.** 86.6%

**Q.** With Cc1ccc(-c2cc(-c3ccc(C)cc3)nc(NCCNc3ccnc4cc(Cl)ccc34)n2)cc1 as the compound, how does the growth read?
**A.** -88.3% (active)

**Q.** How did the growth turn out when Cn1cc(-c2noc(C(=O)c3cn(C)c4ncccc34)n2)c2ccccc21 was run?
**A.** 95%

**Q.** With Cc1cc(NN=C(c2ccc(O)cc2)c2ccc(O)cc2)c([N+](=O)[O-])cc1[N+](=O)[O-] as the compound, how does the growth read?
**A.** 74.2%

**Q.** For O=C(C[n+]1ccn(CC(OCc2ccc(Cl)cc2Cl)c2ccc(Cl)cc2Cl)c1)c1ccc(F)cc1 (stereo not given), which growth is on record?
**A.** -93.5% (active)

**Q.** COc1cc(-c2nc(SCCC(C)C)nc(Nc3ccc(S(N)(=O)=O)cc3)c2C#N)cc(OC)c1OC was tested. Which growth did it give?
**A.** 26.4%

**Q.** For CC(C)=CCC[C@](C)(O)[C@H]1CC[C@]2(C)[C@@H]1CC[C@@H]1[C@@]3(C)CC[C@H](OC(=O)CCC(=O)O)C(C)(C)[C@@H]3CC[C@]12C, which growth is on record?
**A.** 15% [100 µM]

**Q.** With C=C(C)[C@@H]1CC[C@]2(C)[C@H](CC[C@@H]3[C@@H]([C@@](C)(O)CCC=C(C)C)CC[C@]32C)[C@@]1(C)CCC(=O)O as the compound, how does the growth read?
**A.** -64.2% [100 µM] (active)
